# Laboratory results reported in PubChem BioAssay (Tox21).
# “And” between values parts separate entries of the source, which are not always exact repeats. Equal entries are not always repeated. Results filed as inconclusive are left out. A call without a number means that no potency is given here. More than one record can exist for a structure, and the calls need not agree. The source made the active and inactive calls. Calls follow the shape of the full dose curve.
# Biological target: 5-hydroxytryptamine receptor 2A (Homo sapiens) (UniProt P28223)
# Assay: 5-hydroxytryptamine receptor 2A (HTR2A) small molecule agonists, cell-based qHTS assay (AID 1963587); also: nearly all actives have a fitted effect of over 30% in size; also: potency is read from the fitted curve at half-maximal effect
# Conditions: HTR2A-CHO cells, calcium flux fluorescence, agonist mode; series mostly up to 76.8 µM
# Summary of the method: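 Kinetic calcium-flux fluorescence (2 min, 1 sec intervals) after compound addition in agonist mode. HTR2A-CHO cells were cultured 18 h, then dye-loaded 1 h at 37 C.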
# 5-hydroxytryptamine receptor 2A (Homo sapiens), sequence (P28223 whole entry, looked up): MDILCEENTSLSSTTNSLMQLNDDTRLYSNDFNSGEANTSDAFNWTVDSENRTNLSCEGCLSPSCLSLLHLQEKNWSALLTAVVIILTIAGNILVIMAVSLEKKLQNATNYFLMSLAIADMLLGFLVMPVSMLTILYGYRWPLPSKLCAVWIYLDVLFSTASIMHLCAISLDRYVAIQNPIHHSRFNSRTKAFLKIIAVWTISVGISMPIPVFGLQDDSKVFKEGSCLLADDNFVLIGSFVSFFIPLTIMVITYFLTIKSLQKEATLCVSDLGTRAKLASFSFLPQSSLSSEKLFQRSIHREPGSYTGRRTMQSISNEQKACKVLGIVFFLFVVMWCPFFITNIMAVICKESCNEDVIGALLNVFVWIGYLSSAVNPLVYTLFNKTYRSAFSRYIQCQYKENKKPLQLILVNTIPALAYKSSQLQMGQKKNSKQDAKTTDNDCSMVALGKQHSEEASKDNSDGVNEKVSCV
row,Structure (SMILES),Potency
1,CCN(CC)c1ccc2c(C)cc(=O)oc2c1,inactive
2,C/C=C/C(=O)C1=C(C)C=CCC1(C)C,inactive
3,C1CSCCS1,inactive
4,CCCCCCCCS(=O)(=O)Cl,inactive
5,Cc1ccc2oc(=O)ccc2c1,inactive
6,CCC(=O)O[C@@H]1C[C@H]2CC[C@]1(C)C2(C)C,inactive
7,CC1(C)C(C=C(Cl)Cl)C1C(=O)OCc1cccc(Oc2ccccc2)c1 (stereo not given),inactive
8,CCCCC(CC)COCC1CO1 (stereo not given),inactive
9,CC(C)c1ccc(C=O)cc1,inactive
10,OCCC(F)(F)C(F)(F)C(F)(F)C(F)(F)C(F)(F)C(F)(F)F,inactive
11,NC(=O)c1ccccc1Cl,inactive
12,CC(=O)Nc1ncc([N+](=O)[O-])s1,inactive
13,NC(=O)CCCCC(N)=O,inactive
14,CS(=O)(=O)O,inactive
15,CCCCCCCCOCCC#N,inactive
16,CCOC(=O)C(C)Oc1ccc(Oc2cnc3cc(Cl)ccc3n2)cc1 (stereo not given),inactive
17,CCOC(=O)CN1CCCC1=O,inactive
18,CC(=O)O[C@H]1C[C@@H]2CC[C@@]1(C)C2(C)C,inactive
19,BrC1CCC(Br)C(Br)CCC(Br)C(Br)CCC1Br (stereo not given),inactive
20,CC(=O)CC(C)(C)C1CCCCC1,inactive
21,C=CC(=O)NC(C)C,inactive
22,O=S(=O)(O)c1cccc2ccccc12,inactive
23,CC(C)CCCCCCc1ccc(O)cc1,44.4 µM (active) and 49 µM (active)
24,CN(C)C(=O)Oc1ccc[n+](C)c1,inactive
25,O=c1[nH]c(=O)c2cn[nH]c2[nH]1,inactive
26,CN(CC1(C)CCCO1)S(=O)(=O)c1ccc(Cl)c(S(N)(=O)=O)c1 (stereo not given),inactive

# Biological target: Muscarinic acetylcholine receptor M1 (Homo sapiens) (UniProt P11229)
# Assay: Cholinergic receptor muscarinic 1 (CHRM1) small molecule antagonists, cell-based qHTS assay (AID 1963588); also: nearly all actives have a fitted effect of over 40% in size
# Conditions: CHRM1-CHO antagonist mode, calcium flux fluorescence; series mostly up to 61.5 µM
# Summary of the method: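 Compounds were tested at 15 concentrations in three independent runs. Dye-loaded CHRM1-CHO cells were exposed 5 min at room temperature before stimulation by acetylcholine added at 50nM. Intracellular calcium was read kinetically on FDSS for 3 min.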
# Muscarinic acetylcholine receptor M1 (Homo sapiens), sequence (P11229 whole entry, looked up): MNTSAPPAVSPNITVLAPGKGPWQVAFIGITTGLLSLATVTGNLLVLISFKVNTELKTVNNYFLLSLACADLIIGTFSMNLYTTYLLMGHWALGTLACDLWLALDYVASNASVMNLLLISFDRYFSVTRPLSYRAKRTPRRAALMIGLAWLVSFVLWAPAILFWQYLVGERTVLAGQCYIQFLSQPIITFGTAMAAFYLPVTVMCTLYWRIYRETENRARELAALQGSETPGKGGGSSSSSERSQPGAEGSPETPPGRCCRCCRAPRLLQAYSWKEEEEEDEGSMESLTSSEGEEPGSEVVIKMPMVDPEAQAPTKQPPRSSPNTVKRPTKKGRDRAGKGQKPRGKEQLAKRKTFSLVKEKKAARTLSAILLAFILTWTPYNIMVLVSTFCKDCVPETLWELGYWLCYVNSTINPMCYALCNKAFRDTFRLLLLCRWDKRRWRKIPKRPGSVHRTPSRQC
row,Structure (SMILES),Potency
1,CCN(CC)c1ccc2c(C)cc(=O)oc2c1,inactive
2,C/C=C/C(=O)C1=C(C)C=CCC1(C)C,inactive
3,C1CSCCS1,inactive
4,CCCCCCCCS(=O)(=O)Cl,inactive
5,O=C1CC2CC1C1CCCC21 (stereo not given),inactive
6,Cc1ccc2oc(=O)ccc2c1,inactive
7,CCC(=O)O[C@@H]1C[C@H]2CC[C@]1(C)C2(C)C,inactive
8,CC1(C)C(C=C(Cl)Cl)C1C(=O)OCc1cccc(Oc2ccccc2)c1 (stereo not given),inactive
9,CCCCC(CC)COCC1CO1 (stereo not given),inactive
10,CC(C)c1ccc(C=O)cc1,inactive
11,OCCC(F)(F)C(F)(F)C(F)(F)C(F)(F)C(F)(F)C(F)(F)F,inactive
12,NC(=O)c1ccccc1Cl,inactive
13,CC(=O)Nc1ncc([N+](=O)[O-])s1,inactive
14,CC(C)(C)NC(N)=O,inactive
15,NC(=O)CCCCC(N)=O,inactive
16,Nc1ccc(N)c(Cl)c1,inactive
17,CS(=O)(=O)O,inactive
18,CCCCCCCCOCCC#N,inactive
19,O=C(O)c1ccccc1OP(=O)(O)O,inactive
20,CCOC(=O)CN1CCCC1=O,inactive
21,CC(=O)O[C@H]1C[C@@H]2CC[C@@]1(C)C2(C)C,inactive
22,BrC1CCC(Br)C(Br)CCC(Br)C(Br)CCC1Br (stereo not given),inactive
23,CC(=O)CC(C)(C)C1CCCCC1,inactive
24,C=CC(=O)NC(C)C,inactive
25,O=S(=O)(O)c1cccc2ccccc12,inactive
26,CC(C)CCCCCCc1ccc(O)cc1,inactive
27,CN(C)C(=O)Oc1ccc[n+](C)c1,inactive
28,O=c1[nH]c(=O)c2cn[nH]c2[nH]1,inactive
29,CN(CC1(C)CCCO1)S(=O)(=O)c1ccc(Cl)c(S(N)(=O)=O)c1 (stereo not given),inactive

# Biological target: Muscarinic acetylcholine receptor M1 (Homo sapiens) (UniProt P11229)
# Assay: Cholinergic receptor muscarinic 1 (CHRM1) small molecule agonists, cell-based qHTS assay (AID 1963589); also: nearly all actives have a fitted effect of over 35% in size; also: potency is read from the fitted curve at half-maximal effect
# Conditions: CHRM1-CHO cells, agonist mode, calcium flux fluorescence; series mostly up to 76.8 µM
# Summary of the method: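 Homogeneous fluorescence calcium flux, agonist mode. Human M1-expressing CHO cells; compound dosed at 15 concentrations, three independent runs; signal sampled every 1 sec.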
row,Structure (SMILES),Potency
1,CCN(CC)c1ccc2c(C)cc(=O)oc2c1,inactive
2,C/C=C/C(=O)C1=C(C)C=CCC1(C)C,inactive
3,CC(C)=CCC/C(C)=C/C#N,inactive
4,C1CSCCS1,inactive
5,CCCCCCCCS(=O)(=O)Cl,inactive
6,O=C1CC2CC1C1CCCC21 (stereo not given),inactive
7,Cc1ccc2oc(=O)ccc2c1,inactive
8,CCC(=O)O[C@@H]1C[C@H]2CC[C@]1(C)C2(C)C,inactive
9,CC1(C)C(C=C(Cl)Cl)C1C(=O)OCc1cccc(Oc2ccccc2)c1 (stereo not given),inactive
10,CCCCC(CC)COCC1CO1 (stereo not given),inactive
11,CC(C)c1ccc(C=O)cc1,inactive
12,OCCC(F)(F)C(F)(F)C(F)(F)C(F)(F)C(F)(F)C(F)(F)F,inactive
13,NC(=O)c1ccccc1Cl,inactive
14,CC(=O)Nc1ncc([N+](=O)[O-])s1,inactive
15,CC(C)(C)NC(N)=O,inactive
16,NC(=O)CCCCC(N)=O,inactive
17,Nc1ccc(N)c(Cl)c1,inactive and 43.6 µM (active)
18,CS(=O)(=O)O,inactive
19,CCCCCCCCOCCC#N,inactive
20,O=C(O)c1ccccc1OP(=O)(O)O,inactive
21,CCOC(=O)C(C)Oc1ccc(Oc2cnc3cc(Cl)ccc3n2)cc1 (stereo not given),inactive
22,CCOC(=O)CN1CCCC1=O,inactive
23,CC(=O)O[C@H]1C[C@@H]2CC[C@@]1(C)C2(C)C,inactive
24,BrC1CCC(Br)C(Br)CCC(Br)C(Br)CCC1Br (stereo not given),inactive
25,CC(=O)CC(C)(C)C1CCCCC1,inactive
26,C=CC(=O)NC(C)C,inactive
27,O=S(=O)(O)c1cccc2ccccc12,inactive
28,CC(C)CCCCCCc1ccc(O)cc1,inactive
29,CN(C)C(=O)Oc1ccc[n+](C)c1,inactive
30,CN(CC1(C)CCCO1)S(=O)(=O)c1ccc(Cl)c(S(N)(=O)=O)c1 (stereo not given),inactive
